Results: PubChem BioAssay AID1863 (Southern Research Specialized Biocontainment Screening …, 2009)
In all, about 300,000 compounds went through this assay and about 480 (0.16%) were called active.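 How the source made its calls: active means inhibition over 29.93%, a cutoff 3 SD above the screen mean, later confirmed by dose response; inconclusive means inhibition over 29.93% but no dose response follow-up; inactive means inhibition at most 29.93% or unconfirmed.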 These entries were drawn from the full list. Potency and affinity values are given separately.

Test: inhibitors of PhoP regulon expression, primary screen, Salmonella Typhimurium, GFP reporter (AID 1863);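 further: 0% = low Mg2+ inducing control and 100% = high Mg2+ repressing control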
Settings: S. Typhimurium PhoP-regulated promoter GFP reporter, 4 h; at 50 µM; stronger effect = higher value

inhibition, inactive:
COc1ccc(CC(=O)Nc2nc(-c3ccccc3)c(C(C)=O)s2)cc1OC 5.08%, COc1ccc(S(=O)(=O)N2CCC(C(=O)NCCCc3ccccc3)CC2)cc1 -11.5%, CC(C)N=C(N)N=C(N)Nc1ccc(Cl)cc1 -0.65%, NC(N)=NC(=S)Nc1ccc(Cl)cc1 -3.56%, O=C(NCc1ccccc1)c1cncc(Br)c1 3.01%, CC1CCC2(CC1)NC(=O)N(CC(=O)c1cn(CCC#N)c3ccccc13)C2=O (centres undefined) -10.8%, Cc1cc(C)n2nc(C(=O)OCC(=O)c3c[nH]c4ccccc34)nc2n1 10.2%, COc1ccc(CNC(=O)CSc2nnc(NC(=O)C3CC3)s2)cc1 -0.4%, Oc1ccccc1/C=N/Nc1ncc(Br)cn1 -2.93%, Oc1c(Cl)cc(Cl)cc1/C=N/Nc1ncc(Br)cn1 6.58%, Oc1ccc(/C=N/Nc2nccnc2Cl)cc1 5.13%, Oc1ccccc1/C=N/Nc1nccnc1Cl 25.1%, Cc1ccccc1-n1c(SCC(=O)N/N=C/c2sccc2C)nc2ccccc2c1=O -15.1%, Cc1nn2c(-c3ccc(S(=O)(=O)N4CCN(C)CC4)o3)nnc2c2ccccc12 1.51%, Cc1cc2c(cc(C(=O)NCc3cccnc3)n2Cc2ccc(Cl)cc2)o1 13%, COc1ccc(N2CCOCC2)c(NC(=O)c2cccnc2)c1 0.01%, CCN(Cc1cn2cccnc2n1)C1CCCCC1 -4.78%, Cc1nc2ccc(Cl)cc2nc1C -3.83%, Cc1nc(N)nc(Cl)c1Cc1ccc(Cl)cc1 2.03%, O=[N+]([O-])c1cc2c(cc1CN1CCN(c3ccc(F)cc3)CC1)OCO2 -3.23%, CCOc1ccc(-c2nc(S(=O)(=O)c3ccccc3)c(NC)o2)cc1 -1.53%, COCCCNC(=O)CCCN1C(=O)c2cccnc2Sc2ccccc21 -9.37%, COc1ccc(N2CCN(c3nc4c(C)cccn4c(=O)c3/C=C(\C#N)C(N)=O)CC2)cc1 0.07%, COc1cc(Cl)ccc1OCc1cc(C(=O)N2CCC(N(C)C)C2)no1 (centres undefined) 4.49%, Oc1c(CN2CCCCC2)cc(Br)c2cccnc12 -2.58%, CN1CCN(Cc2cc(COCc3ccccc3)c3cccnc3c2O)CC1 21%, O=C(Oc1c(CN2CCOCC2)cc(Cl)c2cccnc12)c1ccccc1Cl 13.4%, O=[N+]([O-])c1cccc2c(N3CCOCC3)ccnc12 -2.73%, COCc1cc(CN2CCCC2)c(O)c2ncccc12 0.6%, O=[N+]([O-])c1cc(CN2CCN(c3ccccc3)CC2)c(O)c2ncccc12 14%, O=C(COC(=O)c1cc[n+]([O-])cc1)Nc1c(Cl)cccc1C(F)(F)F 0.58%, Cc1occc1-c1nnc(SCCNCCO)o1 -0.93%, CCn1ccnc1[C@@H]1C[C@H]2CN(Cc3cccc(Cl)c3)C(=O)[C@]23CCCN13 3.68%, CCN1C(=O)CSc2ccc(C(=O)NCc3ccc(OC)cc3)cc21 -1.69%, COc1ccc(S(=O)(=O)NN=C2CCCC2)cc1 1.9%, O=C(c1oc(=O)c2ccccc2c1-c1ccccc1)N1CCC(O)CC1 18.1%, CCOc1ccccc1N1CCN(CC(=O)Nc2ncc(C)s2)CC1 -2.9%, Oc1cccc(C=NCc2ccccc2)c1 4.18%, Oc1c(Br)cc(Br)cc1C=NCc1ccc(F)cc1 10.4%, O=C(Cc1ccccc1)N/N=C/c1cc(Br)cc(Br)c1O -8.98%, Oc1cccc(/C=N/N=C/c2cccc(O)c2O)c1O 16.2%, CCOc1ccccc1N(CC(=O)N/N=C(\C)c1cccc(Br)c1)S(C)(=O)=O -0.46%, CC(C)C[C@H](NC(=O)c1[nH]cnc1C(=O)N[C@H](C)c1ccccc1)C(=O)OC(C)(C)C -2.19%, CCCCCCCCCCCCOC(=O)C[N+](C)(C)C 0.96%, CCCCCCCCOC(=O)C[N+](C)(C)C/C=C(/C)Cl 2.02%, Cc1cc(C(=O)NCCN2CCOCC2)ccc1[N+](=O)[O-] -2.2%, Cc1nc(N)c(Cc2ccccc2F)c(N)n1 2.15%, Nc1nc(-c2ccccn2)nc(N)c1Cc1ccc(Cl)cc1Cl 3.01%, COc1ccc(C(=O)NCC(=O)N2CCN(c3ccccc3)CC2)cc1 -3.55%, COCc1c(C(=O)N/N=C/c2ccc(C)o2)nnn1-c1nonc1N 4.95%, COc1cccc(CC(=O)Nc2nc(-c3cccnc3)cs2)c1 -6.4%, Cc1ccc(N2C(=O)CC(NNc3nc4ccccc4s3)C2=O)cc1 (centres undefined) 7.17%, Cc1cc(=O)[nH]c(-n2nc(C)cc2C)n1 -11.6%, Cc1ccc(Nc2cc(C)nn2-c2nc(C)cc(C)n2)cc1 14.5%, Cc1ccc(S(=O)(=O)N2CCN(Cc3ccccc3)CC2)cc1 -4.43%, Cc1cc(C)c2ccc(C(=O)O)nc2c1O -7.66%, Cc1cc(C)c2ccc(NN)nc2c1O 0%, CCn1c(C)nnc1SCC(=O)Nc1ccc(N2CCOCC2)cc1 10%, O=C(COc1ccccc1[N+](=O)[O-])N1CCC(Cc2ccccc2)CC1 4.09%, Cc1nnc(N/N=C/C(C)c2ccccc2)[nH]c1=O (centres undefined) -2.09%, Cc1nnc(N/N=C/c2c[nH]c3ccccc23)[nH]c1=O 7.38%, S=C(Nc1ccccc1Cl)N(Cc1ccccc1)Cc1cccnc1 4.33%, O=C(CSc1ccc(-c2ccccn2)nn1)N1CCc2ccccc21 -3.41%, Cc1ccc(-c2c[n+](CC(=O)Nc3nc(-c4ccccc4)cs3)c3n2CCC3)cc1 -7.93%, Cc1ccc(-c2csc(NC(=O)C[n+]3cc(-c4ccccc4)n4c3CCC4)n2)cc1 -8.54%, Cc1ccc(NC(=O)C[n+]2cc(-c3ccc(C)cc3)n3c2CCC3)cc1 -9.5%, O=C(C[n+]1cc(-c2ccccc2)n2c1CCC2)Nc1nc(-c2ccc(F)cc2)cs1 11.3%, Cc1ccc(NC(=O)C[n+]2cc(-c3ccccc3)n3c2CCC3)cc1 -4.1%, O=C(C[n+]1cc(-c2ccc(F)cc2)n2c1CCC2)Nc1nc(-c2ccc(F)cc2)cs1 20.4%
